# Where “and” joins values, the source holds several entries; their conditions need not be identical. Identical values can stand only once. Records with an inconclusive call do not appear. More than one record can exist for a structure, and the calls need not agree. Values without a mark were called inactive. Calls of active or inactive are those of the source. Calls come from the whole dose curve; as a rule, active = well fitted inhibition curve with a large enough effect; inconclusive = small, poorly fitted or top-dose-only effect; inactive = flat fitted curve, though single readings scatter.
# Assays:
# CRL-7250 [1] = experiment: Cytotoxic Profiling of Annotated Libraries Using Quantitative High-Throughput Screening (AID 1296008); settings: Five cell lines viability, CellTiter-Glo ATP luminescence, 48-72 h; max response: active compounds read low; note: potency is the fitted concentration of half-maximal effect; for max response: % is set by controls: 0 for no effect and ±100 for the full control effect
# How it was run: (§1)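 Cells exposed to compounds for 48 or 72 hr at 37 degrees Celsius. Viability read as ATP-coupled luminescence with CellTiter-Glo after 10 min at room temperature.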
# HEK293 = experiment: as above; settings: Five cell lines viability, CellTiter-Glo ATP luminescence, 48-72 h; max response: active compounds read low
# How it was run: as §1
# HaCat = experiment: as above; settings: Five cell lines viability, CellTiter-Glo ATP luminescence, 48-72 h; max response: active compounds read low
# How it was run: as §1
# KB-3-1 = experiment: as above; settings: Five cell lines viability, CellTiter-Glo ATP luminescence, 48-72 h; max response: active compounds read low
# How it was run: as §1
# NIH3T3 = experiment: as above; settings: Five cell lines viability, CellTiter-Glo ATP luminescence, 48-72 h; max response: active compounds read low
# How it was run: as §1
# CRL-7250 [2] = experiment: qHTS assay to identify novel small-molecules to repurpose for Merkel cell carcinoma treatment (AID 1296009); settings: MCC and control cell lines, CellTiter-Glo viability, 72 h; at 44.8 µM (top of the series) unless noted
# How it was run: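 CellTiter-Glo luminescence after 72 hr compound exposure at 37 degree celsius gave cell viability. Libraries NPC and MIPE were run as 8- and 11-point dose responses; RLUs normalized to DMSO (negative) and no-cell (cytotoxicity) controls.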
# Note: nearly all actives have a fitted effect of over 60% in size.
smiles,measurement,setting,value
Cc1c(Cl)cccc1S(=O)(=O)Nc1nc(CC(=O)N2CCN(C)CC2)cs1,max response,CRL-7250 [1],0.391%
same,max response,HEK293,-10.3%
same,outcome,HaCat,inactive
same,outcome,KB-3-1,inactive
same,outcome,NIH3T3,inactive
O=C1C[C@@H]2OCC=C3CN4CC[C@]56c7ccccc7N1[C@H]5[C@H]2[C@H]3C[C@H]46,outcome,CRL-7250 [1],inactive
same,max response,HEK293,-6.49%
same,outcome,HaCat,inactive
same,max response,KB-3-1,-9.91%
same,outcome,KB-3-1,inactive
same,max response,NIH3T3,3.86%
same,outcome,CRL-7250 [2],inactive
COC1C(O)C(OC2CCC3(C=O)C(CCC4C3CCC3(C)C(C5=CC(=O)OC5)CCC43O)C2)OC(C)C1OC1OC(CO)C(O)C(O)C1O (stereo not given),Potency,CRL-7250 [1],172 nM (active)
same,Potency,HEK293,243 nM (active)
same,Potency,HaCat,1.72 µM (active)
same,Potency,KB-3-1,485 nM (active)
same,outcome,NIH3T3,inactive
CN(C)CCc1c[nH]c2ccc(CN3CCN(C)S3(=O)=O)cc12,max response,CRL-7250 [1],3.29%
same,max response,HEK293,-0.516%
same,outcome,HaCat,inactive
same,max response,KB-3-1,-6.8%
same,outcome,NIH3T3,inactive
C[C@H]1O[C@@H](O[C@H]2C[C@@H](O)[C@]3(CO)C4C(CC[C@]3(O)C2)[C@@]2(O)CC[C@H](C3=CC(=O)OC3)[C@@]2(C)C[C@H]4O)[C@@H](O)[C@@H](O)[C@H]1O (stereo not given in full),Potency,CRL-7250 [1],122 nM (active)
same,Potency,HEK293,343 nM (active)
same,Potency,HaCat,0.968 µM (active)
same,Potency,KB-3-1,432 nM (active)
same,outcome,NIH3T3,inactive
CCOc1ccccc1-n1c(C(C)N2CCN(C(=O)COc3ccc(Cl)cc3)CC2)nc2ccccc2c1=O (stereo not given),Potency,CRL-7250 [1],5.17 µM (active) and 3.71 µM (active)
same,Potency,HEK293,4.11 µM (active) and 2.95 µM (active)
same,Potency,HaCat,18.6 µM (active)
same,max response,HaCat,-19.2%
same,Potency,NIH3T3,1.03 µM (active) and 933 nM (active)
CCN1CC2(COC)C3[C@@H](OC)C4C1C3(C1C[C@]3(O)[C@H](OC(=O)c5ccccc5)C1[C@]4(OC(C)=O)[C@@H](O)[C@@H]3OC)[C@H](OC)C[C@H]2O (stereo not given in full),max response,CRL-7250 [1],-8.46%
same,max response,HEK293,-1.66%
same,max response,HaCat,3.92%
same,outcome,KB-3-1,inactive
same,outcome,NIH3T3,inactive
COC(=O)C1(C)CCC(=O)C2(C)c3c(O)cc(C(C)C)cc3C(O)C(OC(C)=O)C12 (stereo not given),max response,CRL-7250 [1],-1.03%
same,max response,HEK293,-0.554%
same,max response,HaCat,-0.878%
same,max response,KB-3-1,0.842%
same,outcome,NIH3T3,inactive
C=C(CO)C(=O)O[C@H]1C/C(C)=C/CC/C(CO)=C/[C@H]2OC(=O)C(=C)[C@H]12,max response,CRL-7250 [1],-2.43%
same,max response,HEK293,-5.5%
same,outcome,HaCat,inactive
same,outcome,KB-3-1,inactive
same,outcome,NIH3T3,inactive
CCC(C)(C#N)O[C@@H]1O[C@H](CO)[C@@H](O)[C@H](O)[C@H]1O (stereo not given in full),max response,CRL-7250 [1],-24.5%
same,outcome,HEK293,inactive
same,outcome,HaCat,inactive
same,outcome,KB-3-1,inactive
same,outcome,NIH3T3,inactive
Clc1ccc(N2C[C@H]3CC[C@@H](C2)N3)nn1,max response,CRL-7250 [1],-3.23%
same,max response,HEK293,2.01%
same,max response,HaCat,-0.574%
same,max response,KB-3-1,2.38%
same,outcome,NIH3T3,inactive
CN1[C@H]2C[C@H](OC(=O)[C@H](CO)c3ccccc3)C[C@@H]1[C@@H](O)C2,max response,CRL-7250 [1],-1.08%
same,outcome,HEK293,inactive
same,outcome,HaCat,inactive
same,max response,KB-3-1,1.1%
same,outcome,NIH3T3,inactive
CC(N)Cc1c[nH]c2ccccc12 (stereo not given),max response,CRL-7250 [1],-5.98%
same,outcome,HEK293,inactive
same,max response,HaCat,-7.15%
same,outcome,KB-3-1,inactive
same,outcome,NIH3T3,inactive
COc1cc(C(=O)O[C@H]2[C@@H]3C=CO[C@@H](O[C@@H]4O[C@H](CO)[C@@H](O)[C@H](O)[C@H]4O)[C@@H]3[C@@]3(CO)O[C@@H]23)ccc1O,max response,CRL-7250 [1],-1.79%
same,max response,HEK293,4.28%
same,outcome,HaCat,inactive
same,outcome,KB-3-1,inactive
same,outcome,NIH3T3,inactive
C/C=C(\C)C(=O)OC1C(C)OC(OC2C(C)OC(OC3CCC4(C)C(=CCC5C4CCC4(C)C(C(C)OC6OC(COC7OC(CO)C(O)C(O)C7O)C(O)C(O)C6O)CCC54O)C3)CC2OC)C(O)C1OC (stereo not given),max response,CRL-7250 [1],-8.85%
same,max response,HEK293,-2.95%
same,outcome,HaCat,inactive
same,max response,KB-3-1,0.359%
same,outcome,NIH3T3,inactive
CCN1C[C@]2(OC(=O)c3ccccc3NC(C)=O)CC[C@H](OC)[C@@]34[C@@H]2C[C@@H]([C@@H]13)[C@@]1(O)C[C@H](OC)[C@H]2C[C@@H]4[C@]1(O)[C@H]2OC,max response,CRL-7250 [1],-8.79%
same,max response,HEK293,-11.1%
same,outcome,HaCat,inactive
same,max response,KB-3-1,6.81%
same,outcome,NIH3T3,inactive
CC(=O)OC12C(O)C(C)C3(O)C4C=C(C)C(=O)C4CC(CO)=CC3C1C2(C)C (stereo not given),max response,CRL-7250 [1],1.13%
same,max response,HEK293,-4.3%
same,max response,HaCat,-13.8%
same,outcome,KB-3-1,inactive
same,outcome,NIH3T3,inactive
Cn1ncnc1COc1nn2c(-c3c(F)cccc3F)nnc2cc1C1CCC1,outcome,CRL-7250 [1],inactive
same,outcome,HEK293,inactive
same,outcome,HaCat,inactive
same,outcome,KB-3-1,inactive
same,max response,NIH3T3,2.04%
same,outcome,CRL-7250 [2],inactive
CN1CCC[C@@H]1Cc1c[nH]c2ccc(Nc3ncccc3[N+](=O)[O-])cc12,outcome,CRL-7250 [1],inactive
same,max response,HEK293,-20.4%
same,max response,HaCat,-5.05%
same,max response,KB-3-1,-5.99%
same,outcome,NIH3T3,inactive
same,outcome,CRL-7250 [2],inactive
CCC(C)(OC(C)=O)C(=O)O[C@H]1[C@H](OC(C)=O)C[C@@H]2[C@@](C)([C@@H]3C[C@H]4C=CO[C@H]4O3)[C@H](C)C[C@H](OC(C)=O)[C@@]2(COC(C)=O)[C@@]12CO2 (stereo not given in full),outcome,CRL-7250 [1],inactive
same,outcome,HEK293,inactive
same,outcome,HaCat,inactive
same,max response,KB-3-1,8.14%
same,outcome,NIH3T3,inactive
same,outcome,CRL-7250 [2],inactive [at 17.4 µM]
C=CC(C)(C)c1[nH]c2cccc3c2c1C[C@@H]1[C@@H]3[C@@H](OC(C)=O)[C@H](C)CN1C,max response,CRL-7250 [1],-2.45%
same,outcome,HEK293,inactive
same,outcome,HaCat,inactive
same,max response,KB-3-1,4.47%
same,outcome,NIH3T3,inactive

# Source: PubChem BioAssay (NCATS)
